mHTT CaM bind = mHTT-calmodulin interaction abrogation; P42858; AlphaScreen His-mHTT/GST-CaM binding, luminescence; inhibition, % at 15 µM; 190,000 tested, 3.6% active; AID 1671202;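 note: 0% = both proteins with DMSO and 100% = one protein alone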
Pf apPOL inh = Pf-apPOL DNA polymerase inhibition | Recombinant Pf-apPOL, molecular beacon fluorescence, 1.5 h | inhibition, % at 10 µM | 210,000 tested, 0.25% active
An asterisk follows results filed as active; i = inactive; . = not tested or not shown. This is one part of a sample in which hits are shown more often than they occur. Cut-off read from the data, not from the text of the source: active = inhibition above about 50%; inactive = the rest.

SMILES	mHTT CaM bind	Pf apPOL inh
Clc1ccc(/C=N\n2cnnc2)c(Cl)c1	i	.
COc1ccccc1-c1cc2c(c3c1ccn3C)C1CCC2O1 (stereo not drawn)	22.8	-0.8
COc1ccc(N2CCN(CC(O)COC3CC(C)CCC3C(C)C)CC2)cc1 (stereo not drawn)	61.7*	-0.1
O=c1c2cnc3c(Cl)cccc3c2nc2sccn12	11.0	6.9
c1ccc(-c2nnc(-c3cccnc3NCC3CCCO3)o2)cc1 (stereo not drawn)	-37.4	-8.6
O=[N+]([O-])c1ccc(N2N=C(c3ccc(O)cc3)CC2c2ccc(F)cc2)cc1 (stereo not drawn)	98.0*	-6.0
CC1CCCN(C(=O)c2cc3c(s2)CCN(C(=O)c2ccccc2)C3)C1 (stereo not drawn)	23.5	-3.1
COc1ccc(-c2ccc(CN3C(C(C)C)C(=O)N(Cc4cn(CCC5OCCO5)nn4)CCS3(=O)=O)cc2)cn1 (stereo not drawn)	45.0	4.1
Cc1cccc(NC(=O)C23CCC(C)(C(=O)C2)C3(C)C)c1C (stereo not drawn)	-2.0	-3.8
Cc1ccc2ccc(C(Nc3ccccn3)c3ccccc3C)c(O)c2n1 (stereo not drawn)	68.0*	-32.8
Cc1n[nH]c(C)c1Sc1ccccc1N=Cc1cc(Br)ccc1O	58.0*	-1.7
O=C(C1CCN(c2nnc(-c3ccccc3)o2)CC1)N1CCC(Cc2ccccc2)CC1	69.7*	-7.1
COc1ccc(C2CC(c3ccc(I)cc3)Nc3ncnn32)cc1OC (stereo not drawn)	33.0	-4.6
C1CCN(C2CCN(C3CC4CCC3C4)CC2)CC1 (stereo not drawn)	-7.3	-4.3
COc1ccc(C)cc1NC(=O)N1CCCC2(C1)Nc1ccccc1NC2=NC(C)(C)C (stereo not drawn)	71.9*	-0.5
COc1ccc(S(=O)(=O)Nc2ccc(NS(=O)(=O)c3ccc(OC)cc3)cc2)cc1	-2.8	-13.3
N#Cc1c(C(F)(F)F)cc(-c2ccccc2)nc1SCCC(N)=O	-23.9	-8.7
Cc1ccc(/C=C2\Sc3ccccc3N(CC(=O)NCc3ccccn3)C2=O)cc1	80.0*	-1.1
Cc1nccn1CC(C)C(=O)O (stereo not drawn)	-0.5	1.2
Nc1ccc(F)cc1-c1nc2ccccc2[nH]c1=O	18.0	0.0
CCc1nc(C2CCCN(C(=O)CCc3c[nH]c4ccccc34)C2)n[nH]1 (stereo not drawn)	3.9	6.6
CCC(=O)N1CCc2cc(N3CC(C(=O)N4CCN(c5ccccn5)CC4)CC3=O)ccc21 (stereo not drawn)	10.2	1.4
COc1ccc(CNc2ccc(SC)cc2)cc1	42.9	6.2
COc1ccc2oc(=Nc3ccccc3F)c(C(=O)NC(C)=O)cc2c1	4.0	92.1*
O=C(c1ccc(Cl)cc1)N(c1ccc(Cl)cc1)C1C=CS(=O)(=O)C1 (stereo not drawn)	1.0	-0.4
SMILES	mHTT CaM bind	Pf apPOL inh
O=C1c2ccccc2C(=O)c2c1ccc(C(=O)N1CCN(c3ccccn3)CC1)c2NCCO	78.0*	-2.2
CC(C)(C)c1ccc(C(=O)N2N=C(c3ccc([N+](=O)[O-])cc3)CC2(O)C(F)(F)F)cc1 (stereo not drawn)	41.0	0.9
[N-]=[N+]=N[C@@H](CCN1CC[C@H](NC(=O)OCc2ccccc2)CCC1=O)c1ccccc1	14.9	-0.2
CCOc1ccc(/C=C2\Sc3ccccc3C2=O)cc1	1.0	1.6
CSc1ccc(C=Nc2ccccn2)cc1	0.2	.
O=C1CC(c2ccco2)CC2=C1C(c1ccc(Cl)cc1)C1=C(N2)c2ccccc2C1=O (stereo not drawn)	64.0*	-3.2
CCCCN(C)C(=O)c1cn2ccncc2n1	-3.9	-0.5
O=Cc1cn(-c2ccccc2)nc1-c1ccc(F)cc1	-6.9	-2.6
NC(=O)c1ccc(NC(=O)C2CCN(c3cc(N4CCSCC4)ncn3)CC2)cc1	-0.8	-0.6
N=C1NC(=O)/C(=C/c2cc([N+](=O)[O-])ccc2Cl)S1	25.0	-3.4
CC(C)c1noc(C2CCCCN2CC(=O)Nc2ccccn2)n1 (stereo not drawn)	-2.9	-0.7
CCOc1ccccc1CN1CCc2nc(Nc3cc(OC)ccc3OC)ncc2C1	62.7*	-4.2
O=C1C=CC(=O)C(c2cccc(C(F)(F)F)c2)=C1	74.0*	-1.6
Cc1ccc([N+](=O)[O-])cc1N=Cc1cccc([N+](=O)[O-])c1	-4.0	-6.1
COc1cccc2sc(N3CCc4ccccc4C3)nc12	92.9*	-7.6
O=C1C(=Cc2ccccc2)Oc2c1ccc1c2CN(Cc2cccnc2)CO1	41.3	-25.7
O=C1NC(=Nc2ccccc2Cl)S/C1=C/c1cccc([N+](=O)[O-])c1	88.0*	-1.6
CNC(=O)c1cc(Nc2nnc(-c3ccc(C)c(S(N)(=O)=O)c3)c3ccccc23)ccc1OC	26.9	6.0
CCC(=O)N1CCc2c(c(-c3nc(C4CC4)no3)nn2C)C1	-5.5	-7.2
COc1cc(/C=C2\C(=O)N(c3ccc(C(=O)O)cc3)N=C2C(F)(F)F)ccc1OCC(C)C	74.0*	0.1
CN(CC(=O)N1CCCCCC1)S(=O)(=O)c1ccc(Cl)cc1	1.9	-3.2
Nc1nnc(SCc2ccccc2F)s1	-4.8	-1.5
COCCN=C1Nc2ccccc2NC12CCCN(C(=O)c1ccc(C)nc1)C2 (stereo not drawn)	2.5	-5.1
COCCN1C(=O)c2ccccc2C(C(=O)N(C)C2CCCCC2)C1c1ccc(F)cc1 (stereo not drawn)	5.0	1.0
CN(C)S(=O)(=O)N1CCN(Cc2nc3ccccc3[nH]2)CC1	-14.6	-4.4
SMILES	mHTT CaM bind	Pf apPOL inh
CC(C)c1ccc(S(=O)(=O)N=C2C=CC(=O)c3ccccc32)cc1	67.0*	11.0
O=C1c2ccccc2-c2onc3ccc(Nc4ccccc4)c1c23	43.0	1.1
O=C1OC(c2ccccc2Br)=N/C1=C\c1ccc(F)cc1	4.0	-3.0
O=C(O)c1cccc(N=Cc2cc(Cl)cc([N+](=O)[O-])c2O)c1	9.0	2.5
CCOc1sc2nc(C)n(CC(=O)Nc3ccccc3C)c(=O)c2c1C	-1.0	-1.6
O=[N+]([O-])c1ccc2nc(SCc3ccccc3F)sc2c1	11.9	-1.8
Nc1ncnc(NCCO)c1[N+](=O)[O-]	-2.6	-2.1
COc1cccc(-c2ccc3nc(C(=O)NCc4ccncc4)cn3c2)c1	52.2*	12.4
COc1ccc(CN2CC(C(=O)NCCCN3CCCCCC3)CC2=O)cc1 (stereo not drawn)	11.0	-2.9
CCSc1nnc2c(n1)OC(c1cc(OC)c(O)c(OC)c1)Nc1ccccc1-2 (stereo not drawn)	-3.0	94.6*
COc1cccc(C(=O)Nc2nnc3ccccn23)c1	70.7*	-4.0
CC(=O)N1CCc2cc(Br)cc(S(=O)(=O)CCC(=O)NCCC(C)C)c21	-2.0	4.0
O=[N+]([O-])c1cc([N+](=O)[O-])c2oc(-c3ccccc3)c(Br)c2c1O	96.0*	-1.0
O=C(NCc1ccc(F)cc1)c1ccc(NC(=O)N2CC3CCCN3c3ccccc32)cc1 (stereo not drawn)	54.1*	-0.8
CC1CC(N(C(=O)c2ccccc2Cl)c2ccccc2)c2ccccc2N1 (stereo not drawn)	98.0*	-3.2
CC(C)=CCC/C(C)=C/CC(C)(C)CNCCN1CCNCC1	85.0*	-5.3
Cc1ccc(S(=O)(=O)NCC(O)Cn2c3ccccc3c3ccccc32)cc1 (stereo not drawn)	28.0	12.7
CC(C)c1ccc(NC(=O)c2ccc3c(c2)C(=O)N(CC2CCCO2)C3=O)cc1 (stereo not drawn)	-1.9	6.8
COc1ccc(O)c(C2=Nc3ccccc3N=C(c3cccc([N+](=O)[O-])c3)C2)c1	57.0*	-2.4
CCc1ccc(S(=O)(=O)N2CCc3c(c(-c4nc(C5CC5)no4)nn3C)C2)cc1	6.3	-3.6
CC(=O)Nc1cccc(NC(=O)c2cccc(Br)c2)c1	-3.5	3.0
CC(C)C(=O)Nc1cccc(N2CC(C(=O)Nc3ccc(C(C)C)cc3)CC2=O)c1 (stereo not drawn)	-1.1	-5.7
O=C(Nc1ccc(F)c(Cl)c1)c1cc(S(=O)(=O)NCCc2ccccc2)ccc1F	76.0*	-6.2
